Reference: PubChem BioAssay AID686970 (National Center for Advancing Translational Sciences (NCATS), 2013)
Hit rate of the full screen: of about 360,000 compounds, about 6,000 (1.7%) were called active. Not shown: some 8% with an inconclusive outcome. The call rests on the fitted dose curve; in most records, active means well fitted cell-killing curve with a large enough effect; inconclusive means small, poorly fitted or top-dose-only effect, or effect the other way; inactive means flat fitted curve, though single readings scatter. Shown is part of a subset that was picked to be rich in actives. Where a call stands in place of a potency, no number is given.

experiment: qHTS for induction of synthetic lethality in tumor cells producing 2HG: qHTS for the HT-1080-NT fibrosarcoma cell line; details: HT-1080-NT fibrosarcoma viability, CellTiter-Glo ATP luminescence, 48 h; series mostly up to 46.1 µM;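 further: NT is the 2HG producing partner of a matched IDH1 knockdown line; nearly all actives have a fitted effect of over 55% in size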
Method in brief: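 Viability of the 2HG-overproducing fibrosarcoma line after 48 hours of compound exposure at 37 degrees C was determined by luminescence with CellTiter-Glo, and concentration-effect curves were then fitted and categorized.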
Potency means the concentration at half of the fitted maximal effect.

Row | Structure (SMILES) | Potency
1 | CC(=O)c1nn(-c2ccccc2)c(=Nc2ccccc2)cc1C | inactive
2 | O=C1c2ccccc2C(c2nc3ccccc3[nH]2)N1c1ccccc1 (stereo not given) | inactive
3 | Cc1c(CN2CCC(CO)(CCOc3ccccc3)CC2)[nH]c2ccc(Cl)cc12 | 25.9 µM (active)
4 | COc1ccc(S(=O)(=O)NC(=O)C2(C)CCN2C(=O)COc2ccc(Cl)cc2)cc1 (stereo not given) | inactive
5 | COCOCCn1cc(CN2CCS(=O)(=O)N(Cc3ccc(-c4ccccc4)cc3)C(CC(C)C)C2=O)nn1 (stereo not given) | inactive
6 | O=C1Nc2ccccc2NC(c2ccc3c(c2)OCO3)=C1N(Cc1ccc(F)cc1)C(=O)c1ccco1 | inactive
7 | COc1ccc(CNC(=O)C(Cc2ccccc2)n2cccc2)cc1 (stereo not given) | inactive
8 | Cc1cc(C)cc(OCC(=O)NNC(=O)c2cc3ccccc3oc2=O)c1 | inactive
9 | COc1ccccc1CNC(=O)c1cc(=O)c2ccccc2o1 | inactive
10 | COC(=O)COc1cccc2c(=O)n(CC(=O)NCc3ccccc3)ccc12 | 2.59 µM (active)
11 | Cc1ccc(S(=O)(=O)N(Cc2cccc([N+](=O)[O-])c2)C(=O)N2CCN(C)CC2)cc1 | inactive
12 | COC(=O)c1ccc2nc(-c3ccccc3)c(Cc3ccc(OC)cc3C)n2c1 | inactive
13 | CCN(CC)CCCSc1nc2ccccc2s1 | inactive
14 | CCN(CC)C(=O)C1=C(C)N(Cc2ccc(F)cc2)C(=O)C(CC(=O)NCc2cccc3ccccc23)C1 (stereo not given) | inactive
15 | CC(=O)Nc1ccc(C=CC(=O)c2ccc([N+](=O)[O-])cc2)cc1 | inactive
16 | CCN1/C(=C/C(=S)Nc2ccccc2)Sc2ccccc21 | 6.51 µM (active)
17 | COc1ccccc1N1CCN(C(=O)c2ccc(Cl)c(S(=O)(=O)N3CCCC3)c2)CC1 | inactive
18 | COc1ccc(C2OC(CCc3ccccc3)Cc3[nH]c(=S)[nH]c(=O)c32)cc1 (stereo not given) | inactive
19 | Cc1ccccc1S(=O)(=O)NC(=O)C1(C)CCN1C(=O)Cc1ccc(Cl)cc1Cl (stereo not given) | inactive
20 | Cc1ccccc1NC(=O)Cc1nc(COC(=O)c2ccc(C(F)(F)F)cc2)cs1 | inactive
21 | Cc1ccc(-c2c(N)nc3ncccn23)cc1 | inactive
22 | Cc1cccc(NC(=O)CSc2nc3[nH]ncc3c(=O)[nH]2)c1 | inactive

Row | Structure (SMILES) | Potency
23 | COc1ccc(C=C2CCC3C(CCCC34OCCO4)C2=O)cc1 (stereo not given) | inactive
24 | CCOC(=O)[C@]12CCCC=C1N(Cc1ccc(Cl)cc1Cl)C(=O)[C@H](CC(=O)N1CCCCC1)C2 | inactive
25 | Nc1c(C(=O)NCc2ccccc2)nnn1Cc1cccc(Cl)c1 | 13 µM (active)
26 | CC(=O)c1cccc(-c2cnc3c(NC=O)cc(-c4ccc(N5CCN(C)CC5)cc4)cn23)c1 | inactive
27 | O=C1/C(=C/c2cccs2)CCc2ccccc21 | inactive
28 | Cc1[nH]n(-c2ccc(Cl)cc2)c(=O)c1/C=N/n1c(C)nc2ccccc2c1=O | 23.1 µM (active)
29 | Cc1cc(C)n(CC(O)CN(c2ccccc2)S(=O)(=O)c2ccc3ccccc3c2)n1 (stereo not given) | inactive
30 | CC1(C)N=C(N)NC(Nc2ccc(Cl)cc2)=N1 | inactive
31 | COc1cc(CNc2ncnc3c2ncn3[C@H]2CN(Cc3cccs3)C[C@@H](CO)O2)cc(OC)c1OC | inactive
32 | CN(Cc1ccc(C(F)(F)F)cc1)C(=O)[C@H]1O[C@@H](n2cnc3c(N)ncnc32)[C@H](O)[C@@H]1O | inactive
33 | c1ccc2c(NC3C4CC5CC(C4)CC3C5)nc(N3CCOCC3)nc2c1 (stereo not given) | 14.6 µM (active)
34 | C#Cc1cc(N2CCN(C(=O)c3ccoc3)CC2)n2nc(-c3cccc(Cl)c3)cc2n1 | 14.6 µM (active)
35 | COCC1CCCCN1C(=O)c1cc(COc2ccc(C)c(C)c2)on1 (stereo not given) | inactive
36 | CCCc1ccc(S(=O)(=O)N2CCN(C(=O)c3cc(C)on3)CC2)cc1 | inactive
37 | CCc1noc(C)c1C(=O)OCC(=O)c1ccc(NC(=O)CC(C)C)cc1 | inactive
38 | C=CCOc1cccc(C2C(C(=O)c3ccc(C)o3)=C(O)C(=O)N2CCN2CCOCC2)c1 (stereo not given) | inactive
39 | COc1cccc(-n2nc(C(=O)N3CCN(Cc4ccccc4)CC3)c3ccccc3c2=O)c1 | inactive
40 | O=C(NCC1CCN(Cc2ccccc2Cl)CC1)Nc1cccc(Cl)c1 | inactive
41 | CC(C)CCNC(=O)c1[nH]c(C(F)(F)F)nc1-c1ccccc1 | inactive
42 | CC(C)(C)C1CCC(=O)N2CCC[C@]2(c2ccccc2)C1 (stereo not given in full) | inactive
43 | COc1cccc(OCc2cc(C(=O)N3CCN(C(=O)c4ccco4)CC3)no2)c1 | inactive
44 | CCCCN1C(=O)C(CC(=O)NCc2cccs2)CC(C(=O)N2CCCCCC2)=C1C (stereo not given) | inactive

Row | Structure (SMILES) | Potency
45 | COc1ccc(S(=O)(=O)N2CCC(C(=O)NCCC(=O)NCCc3cccc(F)c3)CC2)cc1 | inactive
46 | O=c1[nH]c2cccnc2n(CCNc2ncc(C(F)(F)F)cc2Cl)c1=O | inactive
47 | CCCCCCCCn1c2c(c(=N)c3c1CCC3)CCCC2 | 16.4 µM (active)
48 | Cc1ccc(Cc2c(-c3ccco3)nc3ccc(Cl)cn23)cc1 | 23.1 µM (active)
49 | O=C(Nc1ccccc1)c1ccccc1OCc1ccccc1 | inactive
50 | O=C(Nc1ccc(Br)cn1)C1CCN(S(=O)(=O)c2cccs2)CC1 | 9.2 µM (active)
51 | O=C(NC1CCCC1)C1c2ccccc2OCC(=O)N1Cc1ccccc1 (stereo not given) | inactive
52 | O=c1[nH]c2ccccc2n1C1CCN(CCOc2ccccc2)CC1 | inactive
53 | COc1ccc(CNc2nc(NCc3ccc(OC)cc3)c3ncn(C4CCCC4)c3n2)cc1 | 7.31 µM (active)
54 | N/C(=N/O)c1cccn1Cc1ccccc1[N+](=O)[O-] | inactive
55 | CC1=CC(C)(C)NC(=S)N1c1ccccc1 | 11.2 µM (active)
56 | OC[C@@H]1CN(Cc2ccc3c(c2)OCO3)C[C@H](n2cnc3c(NCc4ccco4)ncnc32)O1 | inactive
57 | COC(=O)N(NC(=O)C(O)(C(C)C)C(C)C)c1ccccc1 | inactive
58 | CCOc1cc(-c2cc(-c3ccc(NC(C)=O)cc3)nc(N)c2C#N)ccc1O | inactive
59 | CC(=O)Nc1ccc(CNc2nc(NCCN(C)C)nc3cc(-c4ccccc4)sc23)cc1 | 11.6 µM (active)
60 | COC(=O)c1ccc(C2CC(=O)Nc3cc(OC)c(OC)cc32)cc1 (stereo not given) | inactive
61 | Cc1cc(NC(=O)CCC(=O)N(c2ccccc2)C(C(=O)NC2CCCC2)c2ccncc2)no1 (stereo not given) | inactive
62 | CCOC(=O)N(C)c1c(CC)nc2c(OCc3ccccc3C(=O)OC)cccn12 | inactive
63 | CN(C)CCN(C(=O)CN1C(=O)c2ccccc2C1=O)c1nc2cc3c(cc2s1)OCCO3 | inactive
64 | O=C(Nc1ccc(C(=O)N2CCOCC2)cc1)Nc1cccc(C(F)(F)F)c1 | inactive
65 | Cc1ccccc1S(=O)(=O)NC(=O)C1(C)CCN1C(=O)C1(c2ccc(Cl)cc2)CC1 (stereo not given) | inactive
